PubChem BioAssay AID504840 (Johns Hopkins Ion Channel Center, 2011)
About 890 (59%) of roughly 1,500 compounds were called active.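 How the source made its calls: active means inhibition of the choline-evoked signal at any tested dose together with a fitted dose-response curve; inactive means no inhibition at any dose or no curve.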 The set was probably picked from earlier hits. These entries were drawn from the full list. Results with a measured potency or affinity are listed apart.

target: High affinity choline transporter 1 (Homo sapiens) (UniProt Q9GZV3); experiment: CHT inhibitors, dose response, cell-based, 5-point CRC, membrane potential dye (AID 504840); conditions: HEK293-CHT, choline-induced depolarization, CHT with LV-to-AA double alanine mutation; series mostly up to 37 µM; inhibition: at the top concentration;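 further: 0% = buffer-only response and 100% = EC90 choline response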
Sequence (Q9GZV3 whole entry, looked up): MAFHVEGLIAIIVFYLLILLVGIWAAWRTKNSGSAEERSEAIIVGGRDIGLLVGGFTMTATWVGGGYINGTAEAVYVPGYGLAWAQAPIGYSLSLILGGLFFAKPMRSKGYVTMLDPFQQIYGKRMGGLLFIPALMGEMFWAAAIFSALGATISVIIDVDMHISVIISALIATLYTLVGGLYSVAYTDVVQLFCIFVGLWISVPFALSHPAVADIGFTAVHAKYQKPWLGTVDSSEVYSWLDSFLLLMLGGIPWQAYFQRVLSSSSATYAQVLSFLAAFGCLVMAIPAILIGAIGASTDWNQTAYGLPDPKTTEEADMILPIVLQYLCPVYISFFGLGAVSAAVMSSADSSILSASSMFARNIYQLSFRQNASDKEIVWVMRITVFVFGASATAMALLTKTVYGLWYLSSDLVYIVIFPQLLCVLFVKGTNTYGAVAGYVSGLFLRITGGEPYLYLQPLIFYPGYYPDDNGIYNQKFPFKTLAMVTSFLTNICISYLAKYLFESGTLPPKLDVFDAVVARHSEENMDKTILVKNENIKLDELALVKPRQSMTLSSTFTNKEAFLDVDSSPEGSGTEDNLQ

inhibition, inactive:
COc1ccccc1NS(=O)(=O)c1ccc(O)c(C(=O)OCC(=O)c2ccc(Cl)cc2Cl)c1 5.73%
Cc1c(Cl)cccc1NCC(=O)NN=C1CCCC1 48.2%
Cc1nc(SC2CC(=O)N(c3cc(Cl)cc(Cl)c3)C2=O)nc2c1CCCC2 (centres undefined) 18.9%
COc1ccc(OC)c(Cc2nnc(CCC(=O)N3CCN(C4CCCC4)CC3)o2)c1 50.6%
Cc1cc(/C=N/NC(=O)C(=O)NCc2ccccn2)c(C)n1-c1ccccc1 59.3%
Cc1ccc(S(=O)(=O)N/N=C/c2cc(Br)ccc2O)cc1 53.1%
CC(C)(C)c1cc(C(=O)N/N=C/c2ccc(F)cc2)n(-c2ccccc2)n1 37.8%
CCOC(=O)c1cc2c(s1)-c1c(C)cccc1OC2 -5.26%
COc1ccc(C(=O)NC(=S)NNC(=O)c2ccc(C)cc2)cc1 27.9%
Cc1ccccc1NC(=S)NNC(=O)c1ccncc1 1.63%
Cc1ccc(C)c(NC(=O)c2cccc(Oc3ccc([N+](=O)[O-])cc3Cl)c2)c1 29.1%
O=C(Nc1ccc(F)cc1)N1CCN(CCc2ccccc2)CC1 32.2%
C#CC[N+]1(CC#Cc2ccc(C)cc2)CCCCC1 63.6%
Cc1ccc(C#CC[N+]2(C)CCCCC2)cc1 62.4%
Cc1cn([C@H](C(=O)NCCCCCCCCCCC(=O)N2CCN(C(=O)OC(C)(C)C)CC2)[C@@H](C)O)nn1 38%
O=C(CNC(=O)c1ccc(Cl)cc1Cl)OCC(=O)c1ccc2c(c1)OCCO2 56.5%
CN(/N=C/c1cc(Cl)cc(Cl)c1O)C(=S)NC(C)(C)C 19.2%
COc1cc(CCCN2C(=O)C(=O)NC[C@H]2Cc2cccc3ccccc23)cc(OC)c1OC 61.8%
CC(NC(=O)Cc1ccc(S(=O)(=O)N2CCOCC2)s1)c1ccc(Cl)c(Cl)c1 (centres undefined) 36.9%
CCOC(=O)c1ccc(NC(=O)c2ccc(C)c(S(=O)(=O)N3CCOCC3)c2)cc1 22.8%
Cc1ccc(F)cc1NC(=O)c1ccc(NS(=O)(=O)c2ccc(Br)s2)cc1 64.1%
O=S(=O)(Nc1nc2ccccc2s1)c1ccc(Cl)s1 27.1%
O=C(Nc1ccccc1)c1nnn(Cc2ccccc2)c1NC(=O)C(F)(F)F 45.3%
O=C(O)CSc1cc(C(=O)c2ccccc2O)cn2c(=O)c3c(-c4ccccc4)csc3nc12 76.9%
Cc1ccc(-c2csc3nc(SCC(=O)Nc4ccc(Cl)c(C(=O)O)c4)[nH]c(=O)c23)cc1 41.6%
CCCc1cc(NCCN(C)C)n2c(nc3ccccc32)c1C#N 47.7%
O=S(=O)(Nc1nc2ccccc2nc1NCC1CCCO1)c1cc(Cl)ccc1Cl (centres undefined) 28.4%
O=C(Nc1sc2c(c1C(=O)O)CCCC2)c1ccc(Cl)cc1 26.7%
NC(=O)c1c(NC(=O)CN2C(=O)NC(Cc3ccccc3)C2=O)sc2c1CCC2 (centres undefined) 51.4%
